Experimental data as given in PubChem BioAssay.
Active and inactive are the calls of the source.

Tests used:
[1] = molecular target: Albumin (Bos taurus) (UniProt P02769); experiment: bovine serum albumin binders on microarray, profiling panel, artefact control for SMM control protein annotation, biochemical, small-molecule microarray, Alexa647 label, 635/667 nm fluorescence (AID 1118); conditions: BSA-A647 binding, fluorescence 635 nm, higher = more signal;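 also: score merges 667 nm emission intensity and signal-to-noise per printed compound spot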
Sequence of Albumin (Bos taurus) (P02769 whole entry, looked up): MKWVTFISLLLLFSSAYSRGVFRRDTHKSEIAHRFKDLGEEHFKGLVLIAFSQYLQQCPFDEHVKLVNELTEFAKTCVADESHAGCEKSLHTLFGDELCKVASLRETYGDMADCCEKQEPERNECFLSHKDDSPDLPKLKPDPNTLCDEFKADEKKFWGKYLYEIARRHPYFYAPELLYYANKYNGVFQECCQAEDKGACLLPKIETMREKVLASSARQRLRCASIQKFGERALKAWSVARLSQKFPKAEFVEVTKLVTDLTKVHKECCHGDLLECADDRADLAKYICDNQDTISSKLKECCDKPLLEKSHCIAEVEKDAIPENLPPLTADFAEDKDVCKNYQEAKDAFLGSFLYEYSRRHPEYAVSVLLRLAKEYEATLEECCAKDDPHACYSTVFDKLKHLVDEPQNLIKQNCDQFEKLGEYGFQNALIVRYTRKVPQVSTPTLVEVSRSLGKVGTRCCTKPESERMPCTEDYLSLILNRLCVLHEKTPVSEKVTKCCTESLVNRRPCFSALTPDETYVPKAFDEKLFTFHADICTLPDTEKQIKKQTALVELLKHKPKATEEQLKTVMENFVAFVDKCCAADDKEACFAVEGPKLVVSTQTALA

[2] = small-molecule microarray binders of probe aXIP, primary screen, biochemical, NeuroSMM set, 635/667 nm fluorescence (AID 1119); conditions: higher = more signal, called active from +8 up or from −8 down;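 also: probe is the protein aXip251-270 applied at 1 µg/mL to compound-printed slides; binding of probe to printed compounds measured as 667 nm fluorescence plus signal to noise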
[3] = small-molecule binders of probe aNOTCH3, primary screen, biochemical, small-molecule microarray, 635/667 nm fluorescence (AID 1120); conditions: higher = more signal;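 also: probe is a biotin-tagged antibody raised against NOTCH3 rather than NOTCH3 protein; score merges spot fluorescence near 667 nm with spot signal to noise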
[4] = small-molecule binders of probe aNOTCH2, primary screen, biochemical, small-molecule microarray, 635/667 nm fluorescence (AID 1121); conditions: higher = more signal;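 also: score merges feature fluorescence read at 667 nm with its signal to noise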
[5] = molecular target: Carbonic anhydrase 2 (Homo sapiens) (UniProt P00918); experiment: CAII small-molecule binders, profiling panel, biochemical, small-molecule microarray, Alexa647-labelled CAII (AID 1122); conditions: CAII-A647 binding fluorescence, higher = more signal
[6] = COS7 lysate on small-molecule microarray, probe aHis, 635 nm (AID 1123); conditions: COS7 cell lysate, fluorescence, higher = more signal;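 also: z-score combines 667nm fluorescence intensity with signal-to-noise per printed compound spot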
[7] = compound binding in COS7 lysate, probe aLAP1, primary screen, cell lysate, small-molecule microarray (AID 1124); conditions: probe aLAP1, fluorescence, higher = more signal;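 also: lysate comes from COS7 cells expressing LAP1 and is applied at 0.3 µg/mL; score merges spot fluorescence near 667 nm with signal-to-noise over triplicate slides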
[8] = system: Sam68 (KHDRBS1); experiment: Sam68 small-molecule binders, primary screen, biochemical, small-molecule microarray, 635 nm fluorescence (AID 1125); conditions: small-molecule microarray binding, higher = more signal;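 also: score merges 667 nm channel intensity with signal to noise over triplicate slides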
[9] = system: Chordin-like protein 2 (CHRDL2); experiment: CHRDL2 small-molecule binders, primary screen, biochemical, small-molecule microarray, 635 nm fluorescence (AID 1126); conditions: small-molecule microarray binding, fluorescence 635 nm; higher = more signal;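 also: printed compound slides probed with Chrdl2 protein at 4 µg/mL for 1 h at 4 C; score merges 667 nm emission intensity with signal to noise over three replicate slides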
[10] = molecular target: Concanavalin-A (Canavalia ensiformis) (UniProt P02866); experiment: ConA small-molecule binders, primary screen, artefact control for SMM control protein annotation, biochemical, small-molecule microarray, Alexa647 label, 635 nm (AID 1127); conditions: ConA-A647 binding fluorescence, higher = more signal;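 also: z combines 667 nm emission intensity with signal-to-noise across three replicate slides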
Sequence of Concanavalin-A (Canavalia ensiformis) (P02866 whole entry, looked up): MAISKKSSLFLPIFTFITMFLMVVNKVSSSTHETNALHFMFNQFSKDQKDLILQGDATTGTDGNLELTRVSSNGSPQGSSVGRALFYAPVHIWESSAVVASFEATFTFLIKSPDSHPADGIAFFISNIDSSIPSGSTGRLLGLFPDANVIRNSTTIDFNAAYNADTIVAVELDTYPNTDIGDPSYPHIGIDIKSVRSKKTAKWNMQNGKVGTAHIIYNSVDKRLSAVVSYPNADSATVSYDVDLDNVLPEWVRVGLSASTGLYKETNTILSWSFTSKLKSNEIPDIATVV

SMILES | composite z-score [1] | composite Z-score [2] | composite z-score [3] | composite z-score [4] | composite z-score [5] | composite z-score [6] | composite z-score [7] | composite z-score [8] | composite z-score [9] | composite z-score [10]
CCCC[C@H]1OB(O)C[C@H]2C1=C(C)Cn1c(=O)n(-c3ccccc3)c(=O)n12 | 0.242 | -0.426 (inactive) | -0.236 | -0.177 | -0.159 | 0.549 | 0.144 | 0.401 | 0.77 | 0.0577
CCCCCCCCCCC(O)C1C=CC2C(=O)N(c3ccccc3)C(=O)C2N1Nc1ccc([N+](=O)[O-])cc1 (stereo not given) | 0.804 | 0.568 (inactive) | 0.216 | -0.0984 | 0.594 | 1.63 | 0.109 | 1.31 | -0.301 | 1.05
C=C(/C(=C/C[C@@H](OC(C)=O)c1ccc(CO)o1)c1cnc2ccccc2c1)C(C)C | -0.243 | 1.64 (inactive) | 0.12 | -0.0771 | 0.815 | 1.5 | 1.11 | 1.3 | 0.847 | 0.971
COC(=O)[C@@]1(Cc2ccc(F)cc2)[C@H]2c3cc(C(=O)N4CCCC4)n(CCc4ccc(OC)c(Br)c4)c3C[C@H]2CN1C(=O)c1ccccc1 | 0.843 | -0.61 (inactive) | 0.591 | 0.323 | 0.599 | 3.26 | 0.987 | 1.33 | -1.39 | 1.15
C=CCC(OC(C)=O)[C@@H]1[C@@H](N(Cc2cc3ccccc3o2)C(=O)c2cccc3ccccc23)c2cc(OCCCO)ccc2N1C(=O)Cc1ccc(OC)cc1 (stereo not given in full) | -0.131 | 0.495 (inactive) | 0.0602 | -0.0937 | 0.327 | 0.497 | -0.0685 | -0.0427 | 0.364 | -0.162
COc1ccc([Si](C)(C)[C@@H]2[C@@H](CCn3cc([C@H](O)c4ccccc4)nn3)O[C@]3(C(=O)N(C)c4ccccc43)[C@H]2C)cc1 | 0.718 | 0.19 (inactive) | -0.175 | -0.19 | 0.494 | 0.613 | 0.0014 | 0.302 | -0.13 | 0.44
COc1ccc(C#Cc2ccc3c(c2)[C@]2(C(=O)N3)[C@H](C(=O)N3CCc4cc(OC)c(OC)cc4C3)[C@H]3C(=O)O[C@H](c4ccccc4)[C@H](c4ccccc4)N3[C@@H]2c2ccc(OCCO)cc2)cc1 | -0.0155 | 0.289 (inactive) | 0.0762 | -0.0859 | 0.136 | 1.19 | 0.351 | 1.24 | 0.523 | 1.07
O=C1C[C@@](C(=O)O)(c2ccc([N+](=O)[O-])cc2)[C@@H](c2ccc(CO)cc2I)N1C1CCCCC1 | 0.909 | 0.477 (inactive) | 0.18 | -0.0397 | 0.673 | 1.95 | -0.405 | 0.765 | -0.422 | 1.15
Cc1c(NC(=O)/C(C#N)=C/C=C/c2ccccc2)c(=O)n(-c2ccccc2)n1C | 0.566 | 0.54 (inactive) | 0.0859 | 0.136 | 0.682 | 0.811 | -0.195 | -0.144 | 0.427 | 0.802
CCCC[C@@H]1C[C@H]1[C@@H](NC(=O)c1ccccc1)c1ccccc1 | 0.0945 | 0.103 (inactive) | 0.667 | 0.253 | -0.0524 | 0.506 | -0.159 | 0.138 | -0.608 | -0.482
O=C1O[C@H](c2ccccc2)[C@H](c2ccccc2)N2[C@H]1[C@@H](C(=O)NC[C@H](O)c1ccccc1)[C@]1(C(=O)Nc3ccc(C#CC4(O)CCCCCC4)cc31)[C@H]2c1ccccc1OCCO | 0.574 | 0.228 (inactive) | -0.0694 | 0.0785 | 0.411 | 1.45 | 1.29 | 1.32 | 0.117 | 0.8
C=C(CCCC)C(=O)CC[C@H](OC(C)=O)c1ccc(CO)o1 | -0.471 | 0.304 (inactive) | 0.0701 | -0.117 | 0.637 | 0.136 | 0.164 | 0.865 | -0.149 | -0.0156
C=C[C@H](C)[C@H](OC(=O)Nc1ccc(OC)cc1)c1ccc(O)c2ccccc12 | 0.171 | 0.741 (inactive) | -0.185 | -0.193 | 0.696 | 0.702 | 0.513 | -0.07 | 0.396 | -0.503
C=CCCN(CC#C[C@H]1Oc2ccccc2S(=O)(=O)N2CCC[C@@H]12)S(=O)(=O)c1ccc(C)cc1 | 0.0985 | 0.671 (inactive) | 0.0311 | -0.102 | 0.208 | 0.273 | 0.758 | 0.215 | 0.607 | -0.464
COc1ccc([Si](C)(C)[C@H]2[C@H](CC(=O)N(CCO)Cc3ccccc3)O[C@@]3(C(=O)N(Cc4cccc(N5C(=O)c6cccc7cccc5c67)c4)c4ccccc43)[C@@H]2C)cc1 | 0.375 | -0.025 (inactive) | -0.0821 | -0.154 | 0.519 | 0.934 | 0.228 | 0.75 | -0.108 | 1.09
C=CCOC(=O)[C@@H]1[C@H]2C(=O)O[C@H](c3ccccc3)[C@H](c3ccccc3)N2[C@H](c2ccc(OCCOC(=O)[C@H]3C[C@H]4C(=O)N[C@@H](CCCC[N+](C)(C)C)C(=O)N4[C@H]3c3cccc(OCCO)c3)cc2)[C@@]12C(=O)Nc1ccc(I)cc12 | -0.707 | 0.629 (inactive) | -0.0647 | -0.142 | 0.465 | 0.93 | 0.341 | 1.19 | 1.19 | 1.1

SMILES | composite z-score [1] | composite Z-score [2] | composite z-score [3] | composite z-score [4] | composite z-score [5] | composite z-score [6] | composite z-score [7] | composite z-score [8] | composite z-score [9] | composite z-score [10]
COCCOC(=O)N1C(=O)[C@@]2(c3cc(C#Cc4ccc(OC)cc4)ccc31)[C@H](C(N)=O)[C@H]1C(=O)O[C@H](c3ccccc3)[C@H](c3ccccc3)N1[C@@H]2c1ccc(O)cc1 | -1.62 | 0.0064 (inactive) | 0.319 | -0.0125 | 0.0424 | -0.304 | 0.0413 | -0.986 | -1.71 | -1.67
CC(=O)NCCCC[C@@H]1NC(=O)[C@@H]2C[C@H](C(=O)NCc3ccc(F)cc3)[C@H](c3ccc(O)cc3)N2C1=O | -1.25 | 0.15 (inactive) | -0.0391 | -0.153 | 0.715 | 1.79 | 0.453 | 1.02 | 0.526 | 1.15
CN1C(=O)C2C(C1=O)C1C=C(c3ccc(CO)cc3)C2C(C2CC2)N1Cc1cc2c(cc1Br)OCO2 (stereo not given) | 1.03 | 1.55 (inactive) | 0.211 | 0.109 | 0.786 | 3.13 | 0.863 | 1.3 | 0.258 | 1.16
OCCCc1cc[n+](Cc2cccc(OC(F)(F)F)c2)cc1 | 0.589 | 0.755 (inactive) | 0.147 | -0.101 | 0.842 | 2.02 | 0.348 | 1.28 | 0.421 | 1.09
C=CCOC(=O)[C@@H]1[C@H]2C(=O)O[C@H](c3ccccc3)[C@H](c3ccccc3)N2[C@H](c2ccc(OCCOC(=O)[C@H]3C[C@H]4C(=O)N[C@@H](CC(C)C)C(=O)N4[C@H]3c3cccc(OCCO)c3)cc2)[C@@]12C(=O)Nc1ccc(I)cc12 | -0.413 | -0.367 (inactive) | 0.19 | -0.0424 | 0.35 | 1.48 | 0.334 | 1.29 | 1.04 | 1.14
CN(C)CCCCNC(=O)[C@@H]1C[C@@H]2C(=O)N[C@@H](CCCCN)C(=O)N2[C@@H]1c1cccc(OCCO)c1 | -0.564 | 0.703 (inactive) | -0.0918 | 0.0072 | 0.42 | 2.85 | 0.429 | -0.266 | -0.0061 | 0.344
COC(=O)c1c2oc(c1C(=O)OC)C(=O)N[C@H](Cc1ccccc1)Cn1nncc1C1(CCCCC1)NC(=O)N[C@H](CO)CC2 | -0.399 | 0.699 (inactive) | -0.143 | -0.192 | 0.163 | 0.388 | -0.0073 | 0.702 | 0.419 | 0.0053
Cc1ccc(S[C@]2(C(=O)NCC(C)C)CC(=O)N(Cc3ccccc3)[C@@H]2c2ccc(CO)cc2)cc1 | 0.397 | 0.941 (inactive) | -0.406 | 0.0196 | 0.748 | 1.78 | 0.984 | -0.0273 | -2.02 | -1.1
Cc1ccc(S[C@]2(C(=O)NCC(F)(F)F)CC(=O)N(C3Cc4ccccc4C3)[C@@H]2c2ccc(CO)cc2I)cc1 | 0.0944 | 0.325 (inactive) | -0.207 | -0.156 | 0.629 | 0.403 | -0.245 | -0.292 | -1.18 | -1.71
CCN(CC)c1ccc(N2CC=CC34O[C@@H]5/C=C\CCCOC(=O)C5[C@H]3C(=O)N(CCCO)[C@@H]4C2=O)cc1 (stereo not given in full) | -1.05 | 0.895 (inactive) | -0.373 | -0.104 | 0.935 | 3.01 | 2.3 | 0.244 | -1.83 | -0.77
CC(C)NC(=O)[C@@]1(c2ccc([N+](=O)[O-])cc2)CC(=O)N(C(C)C)[C@@H]1c1ccc(CO)cc1 | 0.697 | 0.461 (inactive) | -0.399 | -0.176 | 0.718 | 0.859 | 0.723 | 0.0001 | -1.66 | -0.0183
COC(=O)[C@@]1(Cc2ccc(OC)cc2)[C@H]2c3cc(C(=O)N4CCCC4)n(CCN4CCOCC4)c3C[C@H]2CN1C(=O)c1ccccc1 | 1.06 | 1.42 (inactive) | 1.72 | 1.05 | 0.87 | 3.42 | 0.94 | 1.29 | 0.265 | 0.991
C=CCC(OC(C)=O)[C@@H]1[C@@H](N(Cc2ccc(-c3ccccc3)cc2)C(=O)c2ccc(C)cc2)c2cc(OCCCO)ccc2N1C(=O)c1ccc2ccccc2n1 (stereo not given in full) | -0.361 | -0.181 (inactive) | 0.246 | -0.0134 | 0.0144 | 0.249 | -0.446 | -0.44 | 0.0539 | -1.78
COc1ccc([Si](C)(C)[C@@H]2[C@@H](CCO)O[C@]3(C(=O)N(Cc4ccc(N5C(=O)c6cccc7cccc5c67)cc4)c4ccccc43)[C@H]2C)cc1 | 0.308 | 0.77 (inactive) | -0.252 | -0.119 | 0.382 | 0.332 | 0.232 | -0.276 | -0.161 | -0.259
C=CCN1C(=O)[C@]2(Cc3ccccc31)N=C(c1ccc(OCCCO)cc1)O[C@@H]2c1ccccc1 | -0.171 | 2.13 (inactive) | 0.0562 | 0.121 | 0.253 | 2.37 | 0.339 | 0.965 | 0.569 | 1.08
O=C1C2C=CC(C(O)C3CC=CCC3)N(n3cnnc3)C2C(=O)N1Cc1ccccc1 (stereo not given) | -0.952 | 0.241 (inactive) | -0.213 | -0.202 | 0.903 | 0.233 | 1.34 | 0.185 | -1.69 | -0.137
